Inconclusive results are not listed. The source made the active and inactive calls. Calls come from the whole dose curve; as a rule, active = well fitted curve in the direction sought with a large enough effect; inconclusive = small, poorly fitted or top-dose-only effect, or another doubt; inactive = no such curve, though single readings can be large; an effect the other way counts as inactive or inconclusive.
Legend:
[1] = qHTS assay for measurement of the activity of small molecule inhibitors on Zika virus induced Caspase-3 activity in human iPSC derived neural progenitor cells (hNPCs) (AID 1224857); note: nearly all actives have a fitted effect of over 65% in size
Outline: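 After overnight (16–20 h) culture at 350 cells/well, hNPCs get compound, then ZIKV 2 FFU/cell one hour later. Six hours on, Caspase-Glo 3/7 is added and luminescence measured.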

[2] = qHTS assay to identify small molecule inhibitors of chordoma cells - UCH-1 (AID 1259355); note: nearly all actives have a fitted effect of over 55% in size
Outline: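 Cells (800/well) were seeded and left overnight at 37 C, 5% CO2, then treated with drugs at 15 concentrations plus a combination mix of auranofin, camptothecin, doxorubicin, rubitecan and topotecan. Viability after 48hr was read by CellTiter-Glo luminescence.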

[3] = qHTS assay to identify small molecule inhibitors of chordoma cells - UCH-2 (AID 1259356); note: series mostly up to about 46 µM
[4] = P-glycoprotein substrates identified in KB-8-5-11 adenocarcinoma cell line, qHTS therapeutic library screen (AID 1346987); note: series mostly up to about 44 µM; nearly all actives have a fitted effect of over 65% in size
Outline: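 KB-8-5-11: colchicine-selected sub-line of KB-3-1 over-expressing P-gp; assay medium lacked colchicine. 72 h drug exposure at 37 degree C, CellTiter-Glo.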

[5] = qHTS assay for measurement of the activity of small molecule inhibitors on Zika virus induced Caspase-3 activity in human astrocytoma cells (AID 1224859)
Outline: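 Inhibition of Zika-induced caspase-3/7 activity: SNB-19 cells, 1 h compound pretreatment, ZIKV 2 FFU/cell for 6 h at 37 C, Caspase-Glo luminescence read-out.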

Measured: Potency

CC(C(=O)O)c1cccc(Oc2ccccc2)c1 (stereo not given)
not listed: [5]
inactive: all other assays above

NS(=O)(=O)c1cc(C(=O)O)cc(N2CCCC2)c1Oc1ccccc1
not listed: [5]
inactive: all other assays above

CN(C)CCOC(c1ccc(Cl)cc1)c1ccccn1 (stereo not given)
inactive: [1] | [2] | [3]

COc1ccc(C(=O)c2ccccc2)c(O)c1
not listed: [5]
inactive: all other assays above

O=C(O)CCc1nc2ccccc2[nH]1
not listed: [5]
inactive: all other assays above

NC(=S)N/N=C/c1cccnc1
not listed: [5]
inactive: all other assays above

CC(=O)NC(=O)c1ccccc1O
not listed: [5]
inactive: all other assays above

O=C(O)c1ccc(S(=O)(=O)N(Cl)Cl)cc1
not listed: [5]
inactive: all other assays above

CN1CCN(c2c(F)cc3c(=O)c(C(=O)O)cn4c3c2SCC4)CC1
not listed: [5]
inactive: all other assays above

CC(CNC1CCCCC1)OC(=O)c1ccccc1 (stereo not given)
not listed: [5]
inactive: all other assays above

CCC1NC(=O)c2cc(S(N)(=O)=O)c(Cl)cc2N1 (stereo not given)
not listed: [5]
inactive: all other assays above

COc1cc(NS(=O)(=O)c2ccc(N)cc2)ncn1
not listed: [5]
inactive: all other assays above

O=C1c2cccc3c2[C@H](CCC3)CN1[C@@H]1CN2CCC1CC2
inactive: [5] | [2] | [3]

O=S(=O)(O)c1ccc(O)cc1
not listed: [5]
inactive: all other assays above

N#C/C(=C1\SCC(c2ccccc2Cl)S1)n1ccnc1 (stereo not given)
inactive: [1] | [2] | [3]

Cc1ccc(S(=O)(=O)NC(=O)NC2CCCC2)cc1
not listed: [5]
inactive: all other assays above

CCCCC(CC)COC(=O)c1ccc(N(C)C)cc1 (stereo not given)
not listed: [5]
inactive: all other assays above

— PubChem BioAssay (NCATS)
